DRD3 antagonist: blocks the human D3 dopamine receptor; P35462; D3R cells, DiscoveRx beta-arrestin luminescence, antagonist mode; active compounds read low; max response, negative = inhibition, %; 2.5% of 360,000 active; in the data active means max response below about -50%; inconclusive means no clear call, values can overlap the other calls; further: on the % scale 0 is the no-effect control and ±100 the full control effect
Target sequence (P35462 whole entry, looked up): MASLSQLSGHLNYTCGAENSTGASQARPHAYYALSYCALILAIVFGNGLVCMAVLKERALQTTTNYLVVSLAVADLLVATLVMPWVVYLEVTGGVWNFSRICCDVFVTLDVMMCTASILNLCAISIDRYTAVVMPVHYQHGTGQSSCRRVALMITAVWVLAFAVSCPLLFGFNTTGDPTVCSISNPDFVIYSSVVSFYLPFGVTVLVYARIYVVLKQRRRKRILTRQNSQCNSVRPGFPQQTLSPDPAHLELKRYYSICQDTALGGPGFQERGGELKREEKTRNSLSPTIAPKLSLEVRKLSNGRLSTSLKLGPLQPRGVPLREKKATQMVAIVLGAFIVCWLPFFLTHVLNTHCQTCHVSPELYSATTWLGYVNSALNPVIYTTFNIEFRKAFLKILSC
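Cells plated overnight at 1500 cells/well, then exposed to library compounds with dopamine controls for 90 minutes at 37 degrees C. DiscoveRx reagent added for 30–60 minutes at room temperature; luminescence read, quantitative HTS format.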
SW480 rerep: inducers of DNA re-replication in SW480 colon cancer cells. AID 624297. SW480 DNA re-replication, Hoechst DNA content imaging, 48 h. 1.8% of 340,000 active. Potency, µM (titrated, usually from 46.1 µM), for inactives: top-dose re-replication activation, hits mostly activators; further: potency means the concentration at half of the fitted maximal effect; % of control where 0% means no effect; nearly all actives have a fitted effect of over 55% in size
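Readout is total intensity of Hoechst-stained nuclei, excited at 405 nm and collected at 500-530 nm. Compound treatment lasted 48 hr at 37 C in 5% CO2 before staining.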
KB-3-1 tox: KB-3-1 parental cell cytotoxicity; 1.4% of 400,000 active; KB-3-1 viability, CellTiter-Glo ATP luminescence, 72 h; Potency, µM (doses to about 46.1 µM), usual class: cytotoxic; further: potency means the concentration at half of the fitted maximal effect; on the % scale 0 is the no-effect control and ±100 the full control effect; nearly all actives have a fitted effect of over 60% in size
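Viability of parental KB-3-1 cells, measured by CellTiter-Glo luminescence, followed a 72 h incubation at 37 °C with pinned compounds in phenol-red-free DMEM containing 10% FBS.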
MCF10A rereplic: DNA re-replication induction in MCF 10a cells; MCF 10A DNA re-replication, Hoechst nuclear intensity, 48 h; Potency, µM (titrated, usually from 46.1 µM), for inactives: top-dose activity, positive = re-replication, actives largely listed as activators; 2.9% of 350,000 active; further: potency means the concentration at half of the fitted maximal effect; % of control where 0% means no effect; nearly all actives have a fitted effect of over 50% in size
KB-V1 cytotox: KB-V1 MDR subline cytotoxicity | KB-V1 MDR cells viability, CellTiter-Glo, 72 h | Potency, µM (top dose mostly 46.1 µM), most hits filed as cytotoxic | 3.4% of 400,000 active; further: potency means the concentration at half of the fitted maximal effect; on the % scale 0 is the no-effect control and ±100 the full control effect; nearly all actives have a fitted effect of over 60% in size
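KB-V1 MDR subline cells in DMEM (phenol-red free, 10% FBS) exposed to compounds in qHTS concentration series for 72 h at 37 degrees C. Viability read by CellTiter-Glo luminescence; concentration-effect curves fitted after normalization and correction.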
DRD3 agonist: D3 dopamine receptor (human) agonism | P35462 | D3R DiscoveRx beta-arrestin cells, luminescence, 90 min | max activation, % | 0.58% of 410,000 active; in the data active means max activation above about 30%; further: 0% is about no effect
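Agonist-mode cell screen: cells plated at 1500/well and incubated overnight at 37 °C, then exposed to library compounds for 90 min at 37 °C. Detection reagent was added for 30–60 min at room temperature, and luminescence was read.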
Starred values were filed as active, the others as inactive; i = inactive; ? = inconclusive; / = not tested or not shown. The list is not random: actives were taken first. Their share in the collection is about 8.9%. Unless noted, the call rests on the fitted dose curve; in most records, active means well fitted curve in the direction sought with a large enough effect; inconclusive means small, poorly fitted or top-dose-only effect, or another doubt; inactive means no such curve, though single readings can be large; an effect the other way counts as inactive or inconclusive.

SMILES	DRD3 antagonist	SW480 rerep	KB-3-1 tox	MCF10A rereplic	KB-V1 cytotox	DRD3 agonist
Cc1cccc(CSc2ccc3nnc(-c4cccnc4)n3n2)c1	8	-3%	i	-5%	i	12
Cn1c(=O)c2sccc2n2c(CCC(=O)Nc3ccc(F)cc3)nnc12	/	/	i	/	i	2
CCOC(=O)c1c(NC(=O)CCCOc2ccc(C(C)(C)C)cc2)sc2c1CCC2	/	/	i	/	i	3
OC(CN1CCN(c2ccc(F)cc2)CC1)c1ccc(Cl)cc1 (stereo unspecified)	?	-5%	i	9%	i	-5
CC(=O)N1CCN(C(=S)Nc2ccc(SC(F)F)cc2)CC1	-16	2%	i	11%	21µM*	-2
Cc1ccc2oc(-c3ccc(C)c(NC(=O)c4ccc(-c5ccccc5[N+](=O)[O-])o4)c3)nc2c1	/	/	i	/	i	3
O=C(CCn1c(=O)c2cccn2c2cccnc21)NCc1ccc(Cl)cc1	/	/	/	/	/	5
COc1ccc(C)cc1NC(=O)NCCC1=CCCCC1	-72*	-4%	i	-1%	i	-30
CC(=O)N/C(=C\c1ccccc1)C(=O)OCC(=O)N(C)C1CCCCC1	-1	?	i	-86%	16µM*	-5
O=S(=O)(c1cccc(-c2nc3ccccc3s2)c1)N1CCCC1	28	-3%	?	-2%	15µM*	1
COc1ccc(CNC(=O)c2ccc(N3CCCC3)c(NC(=O)NCc3ccc(F)cc3)c2)cc1	/	/	?	/	i	7
O=c1c2ccccc2nc(-c2ccccc2)n1Cc1ccccc1	10	-3%	i	?	i	-19
CC(C)(C)OC(=O)C[C@H]1C/C=C\C[C@H](CC(=O)N(CCO)Cc2ccccc2)C(=O)NCCOC1=O	30	-11%	i	1%	i	-1
CCOc1ccccc1NC(=O)c1ccccc1N(C)S(=O)(=O)c1ccc(C)cc1	18	1%	?	6%	12µM*	5
Cc1nc(Oc2ccccc2)c2ccccc2n1	-12	-1%	i	3%	i	7
CC[C@]1(O)CC2CN(CCc3c([nH]c4ccccc34)[C@@](C(=O)OC)(c3cc4c(cc3OC)N(C)[C@H]3[C@@](O)(C(=O)OC)[C@H](OC(C)=O)[C@]5(CC)C=CCN6CC[C@]43[C@@H]65)C2)C1 (stereo partly specified)	/	0.75µM*	0.023µM*	?	?	/
Cc1cc(=O)n(CC(=O)N2CCN(c3ccc(F)cc3)CC2)c2c1c(C)nn2C	/	/	i	/	i	7
COc1ccc(OC)c(-c2nnc3n2N=C(c2ccc(OC)c(OC4CCCC4)c2)CS3)c1	/	0.73µM*	0.92µM*	?	4.6µM*	/
Cc1cccc(OCCSc2nnc(-c3cccs3)o2)c1	/	/	i	/	i	-23
CC(=O)Nc1ccc(C=NN=C2c3ccccc3-c3ccccc32)cc1	7	1%	i	?	18µM*	7
CC(C)(C)OC(=O)NCC(=O)Oc1cc2oc(=O)cc(-c3ccccc3)c2cc1Cl	-9	21µM*	i	23µM*	i	-2
COc1ccc(COc2cc(-c3cccc(OC)c3)nc3ccc(NC(=O)c4cccnc4)cc23)cc1	50	?	?	?	?	8
COC(=O)c1n[nH]n(-c2ccccc2)c1=O	/	/	i	/	i	-7
COC(=O)c1ccccc1N(C)S(=O)(=O)c1cc2c3c(c1)CC(=O)N3CCC2	/	/	i	/	i	8
O=C(Nc1ccccc1F)C(=Cc1sc(N2CCOCC2)nc1-c1ccccc1)C(=O)Nc1ccccc1F	7	?	i	3.3µM*	i	0
CCC(C)NC(=O)C1=CC(c2ccc3c(c2)OCO3)=NS(=O)(=O)N1C (stereo unspecified)	/	/	i	/	i	7
O=C1OCCN1C(=O)[C@H]1[C@H](c2ccccc2)C(c2ccc(F)cc2)=NN1c1ccc(Br)cc1	17	23µM*	i	9.2µM*	i	14
O=C(CN1CCc2ccccc2C1)Nc1cc(S(=O)(=O)N2CCOCC2)ccc1N1CCCC1	0	2%	i	10%	4.1µM*	-46
COc1ccc2nc(-c3ccccc3)cc(OC)c2c1	35	2%	i	?	?	33*
CCC(C)Oc1ccc(/C=C/c2[nH]c(=O)[nH]c(=O)c2[N+](=O)[O-])cc1OC (stereo unspecified)	-22	21µM*	i	?	i	-14

Screening results: PubChem, National Center for Advancing Translational Sciences (NCATS)
